The structures appear in SMILES notation. Results filed as inconclusive are left out. Entries that show only a call come without a potency. Active and inactive are the calls of the source. The call rests on the fitted dose curve; in most records, active means well fitted cell-killing curve with a large enough effect; inconclusive means small, poorly fitted or top-dose-only effect, or effect the other way; inactive means no such curve, though single readings can be large or run the other way.

A short description of this assay: Cell viability assay in S16 Pmp22-HiBiT cells. As to conditions: S16 Schwann Pmp22-HiBiT viability, CellTiter-Glo, 24 h; series mostly up to 27.9 µM. From the text: Assay Provider: Jim Inglese Ph.D. National Center for Advancing Translational Science, National Institutes of Health, Rockville, MD CMT is a heterogeneous group of neurological disorders that affect approximately 1 in 2,500 people. In particular, the most common form of CMT, CMT1A is genetically linked to the duplication of the PMP22 gene which leads to Schwann cell overexpression, thus manifesting itself as a typical case of dose-sensitive diseases. To identify small molecule compounds that can mediate the expression of PMP22 we developed a phenotypic assay screening strategy by utilizing genome editing techniques to construct Schwann cell lines containing novel reporter technology to monitor the transcriptional or translational regulation of PMP22. For high sensitivity we use a bioluminescent reporter system embedded in the 3' UTR of the PMP22 gene (S16(c9) Pmp22-F2sN) to identify compounds that inhibit gene expression. […] We can further discriminate the effect of all transcriptionally active molecules on PMP22 translation or stability with an assay that incorporates a short NLuc peptide (HiBiT) at the C-terminus of expressed PMP22 (S16(f8) PMP22-HiBiT) allowing alpha complementation and luminescence detection of membrane-associated PMP22 protein. These assays were screened against the NCATS Sytravon Library Collection. Miniaturization of these assays to 1536-well plate format for quantitative high throughput screening (qHTS) yielded rich data sets immediately from the qHTS assay (S16(c9) Pmp22-F2sN), when compared with data from a cell viability assay (Cell TiterGlo) to identify compounds that decreased the output signals through cellular toxicity to streamline the selection process of actives for subsequent characterization using the HiBiT assay (S16(f8) PMP22-HiBiT).
Cell viability assay in S16 Pmp22-HiBiT cells PROTOCOL TABLE (format as described by Inglese J, Shamu CE and Guy RK. 2007) SEQUENCE No. (e.g., 1, 2, 3, etc.); PARAMETER (e.g., Cells, Incubation, Reagent, etc.); VALUE and DESCRIPTION. 1. Cells. Add 500-1,000 cells in 4 uL in growth media (DMEM High Glucose, No Phenol Red media + 10% heat-inactivated FBS + 1% Pen/Strep supplemented media) per well into Greiner 1536-well white/solid bottom high base, TC-treated plates. 2. Compounds. Library compounds and controls added at 23nL per well, transferred by Pin Tool. 3. Incubation. Incubate plates at 37C, 5% CO2, 95% RH for 24 h. 4. Reagent. Add 3uL CellTiter-Glo per well of Greiner 1536-well plates. 5. Incubation. Incubate plates at room temperature for 15 min., protect from light. 6. Detector. Luminescence measured using CCD-based camera (Viewlux). NOTES (numbers refer to Sequence numbers above; values are from representative experiments) 6. Luminescence Read: Clear filter; Exposure = 1 sec, Gain = High, Speed = Slow, Binning = 2X REFERENCES: 1. Inglese J, Shamu CE and Guy RK, Reporting data from high throughput screening of small molecule libraries, Nature Chemical Biology, 2007, 3(8): 438-441. doi.org/10.1038/nchembio0807-438 2. Yasgar A, Shinn P, Jadhav A, Auld DS, Michael S, Zheng W, Austin CP, Inglese J and Simeonov A, Compound Management for Quantitative High-Throughput Screening. J. Assoc. Lab. Auto., 2008, 13: 79-89. doi: 10.1016/j.jala.2007.12.004
(With HiBiT, luminescence reflects the tagged protein that the partner subunit can reach.)
Regarding `CCC(=O)C1=C(c2cccc([N+](=O)[O-])c2)N(C(=O)CC)n2c(nnc2-c2ccccc2)S1`, the Potency entry was “inactive”. In the case of `COc1ccc(Cl)cc1NC(=O)CCCS(=O)(=O)c1nc(-c2ccc(OC)c(OC)c2)cc(C(F)(F)F)n1`, the Potency is 6.45 µM (active).

Turning to `CCC(=O)N1CCc2cc(S(=O)(=O)CCC(=O)Nc3ccc(Cl)c(C(F)(F)F)c3)ccc21`, the Potency entry is “inactive”. For `COc1ccc(NC(=O)c2oc3ccccc3c2NC(=O)Cc2ccc(F)cc2)c(OC)c1` the value was “inactive”; for `Cc1ccc(CNC(=O)c2nc(S(=O)(=O)Cc3ccc(C)cc3)ncc2Cl)cc1`, “inactive”; for `Cc1ccc(NC(=O)CSc2nc3ccc(NC(=O)COc4ccc(C)cc4)cc3s2)cc1`, “inactive”. Take `Cc1cccc(Nc2c3c(nc4nncn24)CCC3)c1C`: the Potency result is “inactive”. Turning to `COc1ccc(CCNC(=O)Cn2c(-c3cccs3)cc3cc(F)ccc32)cc1OC`, the Potency entry was “inactive”.

Turning to `Cc1ccc(S(=O)(=O)c2nnn3c2nc(NC2CCCCCC2)c2sccc23)cc1C`, the Potency entry is “inactive”. For `O=C(CSc1nc2c([nH]c3ccccc32)c(=O)n1-c1cccc(Cl)c1)c1ccccc1` the value was “inactive”. Take `COc1ccccc1Nc1c2c(nc3ccc(NC(=O)/C=C/c4cccc(OC)c4OC)cc13)CCCC2`: the Potency is 16.2 µM (active). For `COc1ccccc1CNC(=O)CSc1nnc(C)c2c(C)n(-c3ccccc3)nc12`, the Potency result is “inactive”. Then `O=C(NCCCN1CCN(c2ccc(F)cc2)CC1)c1cc2c(Cl)nc3ccccc3c2s1`, with “inactive”. `Cc1ccc(CNC(=O)c2ccc(Nc3nc4ccccc4n4nnnc34)cc2)cc1`: the Potency entry was “inactive”. Then `CCc1ccc(OCC(=O)Nc2cc3oc4ccccc4c3cc2OC)cc1`, with “inactive”; and `CCc1ccccc1Nc1nn2c(=O)c3ccc(C(=O)Nc4cc(C)cc(C)c4)cc3nc2s1`, with 6.45 µM (active); and `COCCCNC(=O)c1ccc(-n2c(-c3ccccc3)cc3c2CCC(C)C3)cc1` (stereo not given), with “inactive”.

`COc1ccc(OC)c(NC(=O)CSc2c3c(nc4ccccc24)CCCC3)c1`: the Potency was 16.2 µM (active). Then `Cc1ccc(C)c(NC(=O)Cn2c(=O)n(Cc3ccc4c(c3)OCO4)c(=O)c3ccc(C(=O)NC4CCCCC4)cc32)c1`, with “inactive”; and `O=S(=O)(NCC(c1ccco1)S(=O)(=O)c1cccs1)c1ccc(Cl)cc1` (stereo not given), with “inactive”; and `Cc1c(Cl)cccc1NC(=O)c1oc2ccc(S(=O)(=O)N3CCC4(CC3)OCCO4)cc2c1C`, with “inactive”. For `COC(=O)c1c(-c2ccc(Cl)cc2)noc1N1CCN(c2ccccc2OC)CC1` the value was “inactive”; for `COc1ccc(-c2noc(CSc3nnc(-c4ccncc4)n3-c3ccc(C)cc3)n2)cc1`, “inactive”. `CCOC(=O)c1ccc(N2C(=O)c3[nH]nc(-c4ccc(C)cc4)c3C2c2ccc(O)c(OCC)c2)cc1` (stereo not given): the Potency entry was “inactive”. For the compound `Cc1cc(C)c(NC(=O)Cn2c(=O)n(Cc3ccco3)c(=O)c3ccc(C(=O)NC4CCCC4)cc32)c(C)c1`, the Potency entry was “inactive”. Then `COCCCNC(=O)c1ccc2c(c1)N=C(C)c1c(C)ccc(C)c1S2`, with “inactive”. Then `Cc1cccc(CS(=O)(=O)c2ncc(Cl)c(C(=O)Nc3nc4ccc(F)cc4s3)n2)c1`, with 6.45 µM (active); and `Cc1cc(NC(=O)C2CCCN(S(=O)(=O)c3cccc4nonc34)C2)ccc1Br` (stereo not given), with “inactive”. Then `CCc1ccc(C(=O)c2cn(CC(=O)Nc3cc(OC)cc(OC)c3)c3ccc(CC)cc3c2=O)cc1`, with “inactive”; and `COc1ccc(NC(=O)c2nc(S(=O)(=O)Cc3ccc(C)cc3)ncc2Cl)cc1`, with 8.13 µM (active). On to `COc1cccc(-n2c(SCC(=O)c3ccc(Cl)cc3)nc3c([nH]c4ccccc43)c2=O)c1`, for which the Potency result was “inactive”. Then `COc1ccc(Br)cc1CC1C(=O)Nc2ccccc21` (stereo not given), with “inactive”; and `O=C(Cn1c(-c2cccs2)cc2cc(F)ccc21)NCCCN1CCN(c2ccc(F)cc2)CC1`, with “inactive”.

Regarding `COc1ccccc1Nc1nn2c(=O)c3ccc(C(=O)Nc4ccc(F)cc4)cc3nc2s1`, the Potency is 4.57 µM (active). For `CCC(Sc1nc2ccccc2c2nc(-c3ccccc3)nn12)C(=O)Nc1cccc(OC)c1` (stereo not given) the value was “inactive”; for `Cc1ccc(NC(=O)N2CCc3cc(S(=O)(=O)N4CCC(C)CC4)ccc32)cc1F`, “inactive”. For `Cc1ccc(OCC(=O)Nc2ccc3nc(SCC(=O)N4CCc5ccccc54)sc3c2)cc1` the value was “inactive”.

For the compound `CCOC(=O)c1c(NC(=O)c2nc(S(C)(=O)=O)ncc2Cl)sc(C(C)=O)c1C`, the Potency was 6.45 µM (active). Regarding `CCCn1c(=N)c(C(=O)NC(C)c2ccccc2)cc2c(=O)n3ccccc3nc21` (stereo not given), the Potency entry was “inactive”.

Regarding `CCOC(=O)c1cc2c(=O)n3ccccc3nc2n(Cc2ccco2)c1=NC(=O)c1cc(C)cc(C)c1`, the Potency entry is “inactive”.

The values above are taken from PubChem BioAssay AID1508645 (National Center for Advancing Translational Sciences (NCATS), 2021).
